Measurements taken from PubChem BioAssay (NCI).
This is part of a sample that, as a whole, favours compounds with a hit. Of some 83,000 tested, about 20% had one in any assay.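 Single-concentration screen, 48 h exposure, 96-well plates. Endpoint: percent growth. Below 10 = active.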 Values without a mark were called inactive. Activity calls are given as the source filed them.

These compounds were tested on MDA-MB-435 melanoma (assay: NCI-60 one-dose screen, 48 h (100 = growth as untreated, 0 = no growth, -100 = all killed)). Settings: 10 µM unless noted.

SMILES	growth
CCCC(CCC)(C(N)=O)C(=O)O	102%
COc1cnc2c(c1)C(=O)c1c-2n(CCCNC(C)C)c(=O)c2cc(Cl)ccc12	-94.6% (active)
Cc1nn(-c2cccc(Cl)c2)c(C)c1N=Nc1ccc(Br)cc1	99.8%
CCCCCCCCCCCCNC(=O)N[C@H](C(=O)N[C@H]1/C=C/OCCNC(=O)/C=C/[C@H](C(C)C)NC1=O)C(C)C	28.3%
Cc1ccc(C(CN(C)C)C(=O)c2ccccc2)cc1 (stereo not drawn)	18.2%
CCCCCCCCCCCCCCCCCC(=O)[O][Sn]([CH2]CCC)([CH2]CCC)[CH2]CCC	-87.2% (active)
Cc1c2c(cc3c1[nH]c1ccccc13)C=NCC2	94.9%
COc1ccc(C(=O)C(CN(C)C)c2ccc(OC)cc2)cc1 (stereo not drawn)	43.8%
CC(=O)O[C@H]1CC[C@]2(C)[C@H]3CC=C4[C@@H]5CC(C)(C)CC[C@]5(C(=O)OCC(COC(=O)C(Cl)Cl)(COC(=O)C(Cl)Cl)NC(=O)C(Cl)Cl)CC[C@@]4(C)[C@]3(C)CC[C@H]2C1(C)C	78.6%
COc1ccc2c(c1)C1=NN(C(=O)CO)[C@H](c3ccc(OC(F)(F)F)cc3)[C@@H]1CC2	116%
COc1ccc(Cl)cc1Nc1nc(C(F)(F)F)ccc1C(=O)NN	40.2%
CC(C)c1cccc(C#N)c1	101%
COc1ccc2nc3ccccc3c(NCc3ccc(C)cc3)c2c1	42.2%
CS(=O)(=O)c1ccc(C(=O)N/N=C/c2ccccc2Cl)cc1	106%
CC(C)(C)c1ccc(C(=O)Nc2sc3cc(O)ccc3c2C(N)=O)cc1	83.9%
COc1cc(/C=C\c2cc(/C=C\c3ccc(O)c(OC)c3)n(C(=O)Nc3ccc(C(F)(F)F)cc3)n2)ccc1O	27.8%
CCOC(=O)c1cc(N)nc2ccccc12	108%
CCSCC1CC(O)(c2ccccc2)C(c2ccccc2)C(c2ccc(F)cc2)O1 (stereo not drawn)	-18.8% (active)
CN1C2CCC1/C(=C\c1ccc(Cl)cc1)C(=O)/C2=C/c1ccc(Cl)cc1	63.9%
CCOC(=O)C1=C(C)NC(=S)NC1c1ccccc1 (stereo not drawn)	102%
C=C1C(=O)O[C@H]2[C@H]1CC/C(COC(=O)N[C@@H](Cc1c[nH]c3ccccc13)C(=O)OC)=C\CC[C@@]1(C)O[C@@H]21	49.1%
Cc1nc(N)nc2c1CCC(Nc1ccccc1)S2 (stereo not drawn)	101%
COc1cc(OC)c2sc(-c3ccc(-n4cncc4-c4ccc(OC)c(N)c4)cc3)nc2c1	68.8%
COc1cc(OC)cc(-c2ccc(-c3ccc(C(=N)N)s3)s2)c1	-81.9% (active)

The compounds below were run on SW-620 colon in the same assay as above. Settings: 10 µM unless noted.

SMILES	growth
CCN(CC)C(=O)O/N=C(/C)c1ccccc1	106%
C=C1C(=O)O[C@H]2[C@H]1CC/C(COC(=O)NCc1ccc(Cn3c(=O)sn(CCCl)c3=O)cc1)=C\CC[C@@]1(C)O[C@@H]21	-20.3% (active)
COc1ccc2c(c1)sc1nc(-c3ccccc3)c(-c3cccc4ccccc34)n12	27.8%
c1ccc(-c2nnn(-c3ccccc3)n2)cc1	113%
CC(C)N(C(=S)SSC(=S)N(C(C)C)C(C)C)C(C)C	105%
Cc1ccc2c(C)c3c(ccc4ccccc43)c[n+]2c1	83.1%
O=C(N/N=C/c1ccc([N+](=O)[O-])cc1)c1ccccc1Nc1ccnc(C(F)(F)F)c1	-44.6% (active)
CC(C)CC1NC(=O)C(CC(C)C)N(CO)C1=O (stereo not drawn)	112%
Cc1ccccc1C1CC(=O)c2ccccc2C1C (stereo not drawn)	99.2%
O=C1/C(=C/N2N=C(c3ccc(Cl)cc3)CC2c2ccccc2O)SC(=S)N1c1cccc(C(F)(F)F)c1 (stereo not drawn)	64.7%
CN(C)CC(=O)c1ccc2cc(Br)c3ccccc3c2c1	54.7%
CCN(C(=O)CCl)C(C)(C)C(SSSC(c1ccc(Cl)cc1)C(C)(C)N(CC)C(=O)CCl)c1ccc(Cl)cc1 (stereo not drawn)	72.6%
COc1ccc(NC(=O)Cn2c(=O)sc3c(-c4ccc(Cl)cc4)cc(-c4ccc(Cl)cc4)nc32)cc1	99.6%
COc1cccc(/C=N\Nc2ccc([N+](=O)[O-])cn2)c1O	38%
CCN(CC)CC(=O)Nc1c(C)cc(C(=O)NN)cc1C	101%
CCCC(CCC)(C(N)=O)C(=O)O	103%
COc1cnc2c(c1)C(=O)c1c-2n(CCCNC(C)C)c(=O)c2cc(Cl)ccc12	-81.7% (active)
Cc1nn(-c2cccc(Cl)c2)c(C)c1N=Nc1ccc(Br)cc1	103%
CCCCCCCCCCCCNC(=O)N[C@H](C(=O)N[C@H]1/C=C/OCCNC(=O)/C=C/[C@H](C(C)C)NC1=O)C(C)C	48.1%
Cc1ccc(C(CN(C)C)C(=O)c2ccccc2)cc1 (stereo not drawn)	-53.8% (active)

SMILES	growth
CCCCCCCCCCCCCCCCCC(=O)[O][Sn]([CH2]CCC)([CH2]CCC)[CH2]CCC	-83.6% (active)
Cc1c2c(cc3c1[nH]c1ccccc13)C=NCC2	97%
COc1ccc(C(=O)C(CN(C)C)c2ccc(OC)cc2)cc1 (stereo not drawn)	11.9%
CC(=O)O[C@H]1CC[C@]2(C)[C@H]3CC=C4[C@@H]5CC(C)(C)CC[C@]5(C(=O)OCC(COC(=O)C(Cl)Cl)(COC(=O)C(Cl)Cl)NC(=O)C(Cl)Cl)CC[C@@]4(C)[C@]3(C)CC[C@H]2C1(C)C	79.4%
COc1ccc2c(c1)C1=NN(C(=O)CO)[C@H](c3ccc(OC(F)(F)F)cc3)[C@@H]1CC2	109%
COc1ccc(Cl)cc1Nc1nc(C(F)(F)F)ccc1C(=O)NN	88.6%
CC(C)c1cccc(C#N)c1	107%
COc1ccc2nc3ccccc3c(NCc3ccc(C)cc3)c2c1	18.5%
CS(=O)(=O)c1ccc(C(=O)N/N=C/c2ccccc2Cl)cc1	97.3%
CC(C)(C)c1ccc(C(=O)Nc2sc3cc(O)ccc3c2C(N)=O)cc1	53.6%
COc1cc(/C=C\c2cc(/C=C\c3ccc(O)c(OC)c3)n(C(=O)Nc3ccc(C(F)(F)F)cc3)n2)ccc1O	18%
CCOC(=O)c1cc(N)nc2ccccc12	91.8%
CCSCC1CC(O)(c2ccccc2)C(c2ccccc2)C(c2ccc(F)cc2)O1 (stereo not drawn)	-25.8% (active)
CN1C2CCC1/C(=C\c1ccc(Cl)cc1)C(=O)/C2=C/c1ccc(Cl)cc1	57.5%
CCOC(=O)C1=C(C)NC(=S)NC1c1ccccc1 (stereo not drawn)	97.3%
C=C1C(=O)O[C@H]2[C@H]1CC/C(COC(=O)N[C@@H](Cc1c[nH]c3ccccc13)C(=O)OC)=C\CC[C@@]1(C)O[C@@H]21	-6.63% (active)
Cc1nc(N)nc2c1CCC(Nc1ccccc1)S2 (stereo not drawn)	102%
COc1cc(OC)c2sc(-c3ccc(-n4cncc4-c4ccc(OC)c(N)c4)cc3)nc2c1	89.1%
COc1cc(OC)cc(-c2ccc(-c3ccc(C(=N)N)s3)s2)c1	-69.2% (active)
